Screening data (PubChem)
Mtb bLac sens = beta-lactam sensitization of Mtb H37Rv; AID 434955; actives 0.27% (n = 330,000); inhibition, % at 25 µM; M. tuberculosis H37Rv growth with meropenem, percent inhibition; call rule not given here;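 also: growth measured after seven days incubation then overnight dye step; 0% = bacteria only wells and 100% = bacteria with antibiotic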
FBA Mtb inh = inhibits M. tuberculosis FBA enzyme. actives 2.3% (n = 360,000). AID 588726. inhibition, % at 1 µM. purified M. tuberculosis FBA, fluorescence read-out. P9WQA3; in the data active = inhibition above about 27%;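 also: 0% = vehicle and 100% = reference inhibitor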
Target sequence (P9WQA3 whole entry, looked up): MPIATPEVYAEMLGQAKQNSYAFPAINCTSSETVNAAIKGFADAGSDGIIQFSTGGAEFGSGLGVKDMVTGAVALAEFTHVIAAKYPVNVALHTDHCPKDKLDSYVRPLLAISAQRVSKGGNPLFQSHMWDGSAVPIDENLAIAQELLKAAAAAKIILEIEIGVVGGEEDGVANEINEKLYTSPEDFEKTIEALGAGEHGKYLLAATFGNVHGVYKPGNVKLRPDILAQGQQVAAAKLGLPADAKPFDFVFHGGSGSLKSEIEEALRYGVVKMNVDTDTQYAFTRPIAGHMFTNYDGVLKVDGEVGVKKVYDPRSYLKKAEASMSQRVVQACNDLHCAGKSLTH
RecA intein inh = Mtb RecA intein splicing inhibition; cell-free RecA intein splicing, fluorescence; inhibition, % (no concentration beside the values); actives 0.75% (n = 290,000); P9WHJ3; AID 2221; in the data active = inhibition above about 30%;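 also: 0% = vehicle wells and 100% = reference inhibitor control wells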
Rv3671c inh = inhibits the M. tuberculosis serine protease Rv3671c; inhibition, % at 5.96 µM; actives 0.048% (n = 320,000); AID 2606; in the data active = inhibition above about 38%;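 also: extracellular domain of Rv3671c used as enzyme; 0% = enzyme with DMSO and 100% = no enzyme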
UGM FP inh = Mtb UDP-galactopyranose mutase inhibition; purified UGM, fluorescence polarization probe displacement; inhibition, % at 10 µM; actives 0.06% (n = 320,000); in the data active = inhibition above about 10%, passing the limit was not always enough
GDH-TPI inh = GDH-TPI coupled enzyme inhibition counter-screen; GDH-TPI coupled enzyme counterscreen, NADH absorbance; inhibition, % at 4.8 µM; actives 1.2% (n = 360,000); AID 588335; in the data active = inhibition above about 30%;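 also: 0% = DMSO wells and 100% = wells lacking the enzyme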
The depositor's hits bear a star; u = inconclusive; x = no result given; + = active, no number. The list is not random: actives were taken first. Their share in the collection is about 4%.

SMILES	Mtb bLac sens	FBA Mtb inh	RecA intein inh	Rv3671c inh	UGM FP inh	GDH-TPI inh
CNc1nc2ccccc2n1CC(=O)c1ccccc1	-10	1	1	x	2	6
COc1ccc2cc3[n+](cc2c1OC)CCc1cc2c(cc1-3)OCO2	4	-2	-1	-2	-1	35*
Brc1ccc(Cn2c(-c3ccc(Br)o3)nc3ccccc32)o1	x	-1	30*	x	x	4
CC(C)C1C(=O)N(Cc2cn(CCC3OCCO3)nn2)CCS(=O)(=O)N1Cc1ccc(-c2ccc(F)cc2Cl)cc1 (stereo not given)	x	0	x	x	x	x
CN(C)S(=O)(=O)c1ccc(-c2csc(N/N=C/c3ccco3)n2)cc1	1	-3	0	2	1	33*
CCNC(=S)NNC(=O)c1cc(-c2ccc(OCC)cc2)nc2ccccc12	52	11	-3	-6	-1	37*
CC1CC(=Cc2ccc(N)cc2)C(=O)O1 (stereo not given)	x	-1	x	x	x	35*
Cc1cccc(C)c1NC(=O)C1(C)CCC(=O)N1C1CC1 (stereo not given)	x	0	x	x	x	x
O=C(N/N=C/c1ccc(Br)s1)c1ccco1	68	-3	4	3	0	66*
CN(CC(=O)Nc1cccc(F)c1)C(=O)CCCN1C(=O)c2cccc3cccc(c23)C1=O	-17	9	1	8	0	11
Cc1cc(N)ccc1-n1nc2ccccc2n1	35	2	4	-5	-5	17
CN(C)c1ccc(S(=O)(=O)N2CCCCC2)cc1NC(=O)CCNC(=O)c1ccccc1Cl	x	0	x	x	x	6
CN(C)c1ccc(/C=N/n2c(COc3ccccc3)n[nH]c2=S)cc1	2	0	0	8	x	35*
O=C(CCCN1C(=O)/C(=C\c2ccccc2)SC1=S)Nc1ccc(O)cc1C(=O)O	-2	0	41*	-7	4	25
Nc1nnc(CC(=O)N/N=C/c2ccc(-c3cccc(C(=O)O)c3)o2)s1	5	4	x	0	5	46*
Cc1cc(OCC(=O)N2CCC(C(N)=O)CC2)c2c(C)c(C)c(=O)oc2c1	-5	7	11	-10	0	-7
CSc1ccccc1OCc1cc(C(=O)NC2CCOC(C)(C)C2)no1 (stereo not given)	u	0	2	0	0	0
CC(O)(c1cccc(F)c1)c1nc(-c2cnc3ccccc3c2)cs1 (stereo not given)	x	2	x	x	x	0
Cc1cccc(-c2cc3nc(C)cc(NCCCn4ccnc4)n3n2)c1	-8	15	-1	-1	2	9
COC(=O)c1cc(Br)ccc1NC(=O)CCNC(=O)c1ccco1	7	1	-1	-2	1	1
c1ccc(-c2ccc(-c3ccccn3)s2)nc1	3	+	-3	-3	2	29
CCOC(=O)c1c(NC(=O)CSc2nnc(-c3c[nH]c4ccccc34)n2C)sc2c1CCCC2	-2	2	0	0	-2	-3
O=C(NCC1CCCO1)C1CC(=O)N(c2ccc(Cl)cc2)C1 (stereo not given)	-1	4	-2	1	0	7
CCN(Cc1ccc(OC)c(F)c1)C(=O)CCl	98	-1	49*	1	-1	-5
COc1ccc(NS(=O)(=O)c2ccc(C)c(C(=O)NCC(c3ccco3)N(C)C)c2)cc1 (stereo not given)	-8	-1	0	2	-2	-11
SMILES	Mtb bLac sens	FBA Mtb inh	RecA intein inh	Rv3671c inh	UGM FP inh	GDH-TPI inh
C[C@@H]1CN([C@H](C)CO)C(=O)c2c(c3ccccc3n2C)-c2ccccc2CO[C@H]1CN(C)C(=O)Nc1ccccc1	x	4	x	x	x	-6
Cc1cc(C(=O)Nc2ccc(N3CCOCC3)cc2)c2ccccc2n1	1	-3	1	-1	-2	11
CC(C)c1[nH]nc2c1C(c1cccc(OC(=O)N3CCOCC3)c1)C(C#N)=C(N)O2 (stereo not given)	-2	0	45*	-1	4	-1
Cc1cc(C)c(Nc2cc(S(=O)(=O)O)c(N)c3c2C(=O)c2ccccc2C3=O)c(C)c1	18	-3	x	44*	-2	11
CN1CCN(CCCNC(=O)c2cc3c(=O)n(C)c4ccccc4c3s2)CC1	2	89*	0	8	-1	12
CCN(CC)C(=O)C1=C(C)N(Cc2ccccc2)C(=O)C(CC(=O)NCc2ccco2)C1 (stereo not given)	x	0	x	x	x	2
C[C@@H]1C=CC(=O)O[C@@H]1c1ccc(Cl)cc1	-5	x	1	-5	1	x
CCCCc1nc2ccccc2c(NC(=O)CN2CCCC2)c1CCC	7	1	0	3	1	11
COc1ccc(/C=N/NC(=O)c2nnn(-c3nonc3N)c2-c2cccs2)c(OC)c1	-6	-1	-2	7	2	46*
CC(=O)Nc1ccc(S(=O)(=O)NCC2CCC(C(=O)N3CCCCC3)CC2)cc1 (stereo not given)	-3	0	1	-3	-1	0
Cc1csc(NC(=O)/C=C/c2ccco2)n1	-2	-4	2	-1	2	33*
COCc1[nH]nc2c1C(c1cccc(OC)c1)C(C#N)=C(N)O2 (stereo not given)	-12	4	57*	-8	6	13
CCc1cc(=O)oc2c(C)c(OCC(=O)NCC3CCC(C(=O)O)CC3)ccc12 (stereo not given)	-8	15	2	-4	0	17
Cc1ccccc1-n1c(O)c(C=Nc2ccc(N(C)C)cc2)c(=O)[nH]c1=O	u	-9	-2	-13	0	43*
CS(=O)(=O)Nc1nc2n(n1)C(c1ccccc1)C=C(c1ccc(Br)cc1)N2 (stereo not given)	97	34*	-220	-9	-3	5
O=C(N/N=C\c1ccc(O)c([N+](=O)[O-])c1)C1COc2ccccc2O1 (stereo not given)	1	-7	-3	-2	-2	70*
CCOC(=O)c1cc2c(=O)n3cccc(C)c3nc2n(Cc2ccco2)c1=NC(=O)c1ccccc1	-1	+	-427	-8	1	9
CCCCCCCCn1c(=O)c(C(=O)OC)c(N)c2ccccc21	1	2	-2	-1	1	-11
CCc1ccc(NC(=O)c2cnc3scc(C)n3c2=O)cc1	-10	-2	-3	0	3	10
O=C(O)c1cc(O)c2c(c1)[C@H]([C@H]1c3cc(C(=O)O)cc(O)c3C(=O)c3c(O[C@@H]4O[C@H](CO)[C@@H](O)[C@H](O)[C@H]4O)cccc31)c1cccc(OC3O[C@H](CO)[C@@H](O)[C@H](O)[C@H]3O)c1C2=O (stereo not given in full)	4	-6	-3	75*	3	10
NC(=O)c1nc2c([nH]c1=O)CCCC2	x	-1	x	x	x	11
COc1ccc(C(C)(O)c2nc(-c3ccc4c(c3)OCO4)cs2)cc1 (stereo not given)	x	-4	x	x	x	5
O=c1cccc2n1Cc1cc3ccccc3nc1-2	-5	+	-1	-2	2	32*
CCCC(=O)Nc1nc2ccc(OC)cc2s1	4	0	-5	3	-1	6
